Screen size: about 310,000 compounds; about 14,000 (4.5%) showed an effect of 50% or more. Effects have a minus sign here. The entries come from a sample that favours strong results as a whole.
biological target: human ether-à-go-go-related gene (hERG) potassium channel (human, UniProt Q12809); test: primary screen, population patch clamp on CHO cells stably expressing hERG; higher = less effect of the substance
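Note: peak tail current of the secondary pulse compared with the same well before compound.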

Chain of human ether-à-go-go-related gene (hERG) potassium channel (Q12809 whole entry, looked up): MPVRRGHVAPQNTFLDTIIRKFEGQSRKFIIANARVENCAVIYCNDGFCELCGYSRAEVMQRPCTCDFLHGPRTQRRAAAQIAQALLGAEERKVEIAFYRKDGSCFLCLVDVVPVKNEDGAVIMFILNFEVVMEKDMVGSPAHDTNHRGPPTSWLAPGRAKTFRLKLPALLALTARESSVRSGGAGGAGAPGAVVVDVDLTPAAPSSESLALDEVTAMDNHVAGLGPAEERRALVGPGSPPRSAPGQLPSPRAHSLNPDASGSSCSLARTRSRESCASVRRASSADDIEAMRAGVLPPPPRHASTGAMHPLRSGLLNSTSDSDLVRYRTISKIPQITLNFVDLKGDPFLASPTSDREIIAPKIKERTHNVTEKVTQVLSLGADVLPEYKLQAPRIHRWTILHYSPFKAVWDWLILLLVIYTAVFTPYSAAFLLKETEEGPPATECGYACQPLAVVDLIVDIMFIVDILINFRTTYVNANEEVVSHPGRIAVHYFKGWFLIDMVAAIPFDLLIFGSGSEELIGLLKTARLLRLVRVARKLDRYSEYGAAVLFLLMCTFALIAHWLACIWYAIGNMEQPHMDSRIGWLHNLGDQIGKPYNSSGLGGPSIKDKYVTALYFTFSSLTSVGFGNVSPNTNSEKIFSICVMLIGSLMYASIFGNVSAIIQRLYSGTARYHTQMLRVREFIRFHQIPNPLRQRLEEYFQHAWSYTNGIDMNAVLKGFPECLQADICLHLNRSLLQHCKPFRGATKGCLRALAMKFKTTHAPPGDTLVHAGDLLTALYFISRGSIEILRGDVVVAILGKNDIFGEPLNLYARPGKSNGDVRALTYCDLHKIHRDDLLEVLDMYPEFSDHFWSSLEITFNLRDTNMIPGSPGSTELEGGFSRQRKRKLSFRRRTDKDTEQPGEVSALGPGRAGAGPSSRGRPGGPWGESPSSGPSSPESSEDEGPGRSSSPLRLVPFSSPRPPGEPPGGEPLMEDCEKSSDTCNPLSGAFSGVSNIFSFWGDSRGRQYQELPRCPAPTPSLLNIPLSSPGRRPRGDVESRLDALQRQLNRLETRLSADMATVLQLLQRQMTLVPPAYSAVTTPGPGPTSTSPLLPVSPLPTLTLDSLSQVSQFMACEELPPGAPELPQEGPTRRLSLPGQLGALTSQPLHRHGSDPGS

| SMILES | hERG current change (%, negative = inhibition) at 10uM [%] |
| --- | --- |
| CN1CCC(=NNC(=O)c2cc(-c3ccc(Cl)cc3)n[nH]2)CC1 | -16.4 |
| O=C(/C=C/c1ccco1)Nc1ccc(Oc2ccc(Cl)cc2)cc1 | 16.1 |
| CCOC(=O)N1CCN(CC(=O)Nc2cc(OCC)ccc2OCC)CC1.Cl | -68.1 |
| CC1=CC(C)(C)Nc2ccc(OC(=O)c3ccco3)cc21 | -0.0756 |
| COc1cccc(N2CCN(C(=S)Nc3ccccc3)CC2)c1 | 19 |
| O=C(CN1CCCCCC1)Nc1ccccc1.O=C(O)C(=O)O | 10.8 |
| Cc1cccc(NC(=O)Nc2cc(C)on2)c1 | 9.14 |
| O=[N+]([O-])c1cccc(CN2CC=C(c3ccc(F)cc3)CC2)c1 | -39.2 |
| O=C(CSc1nnc(-c2ccncc2)n1Cc1ccco1)Nc1nc(-c2ccccc2)cs1 | -57.4 |
| CC(C)(C)[C@H]1CCC(=O)N([C@H](CSc2ccccc2)Cc2ccccc2)CC1 | -3.06 |
| O=C(c1sc2ccccc2c1Cl)N1CCN(c2ccc(F)cc2)CC1 | -3.54 |
| COc1ccc(NS(=O)(=O)c2ccc(-c3cnc(C4CC4)o3)cc2)cc1OC | 14.6 |
| Cc1cc(C)cc(OCC(O)CN2CCC(CN3C(=O)c4cccc5cccc(c45)C3=O)CC2)c1.Cl (stereo not drawn) | -70 |
| Cc1ccc(C(=O)OCC(=O)Nc2cccc(S(=O)(=O)N3CCOCC3)c2)o1 | -53.1 |
| COc1ccc(CCN2CC(C(=O)N(C)Cc3cccnc3)CC2=O)cc1OC (stereo not drawn) | 8.53 |
| COc1ccccc1CNC(=O)COC(=O)c1cc(C)oc1C | 0.456 |
| CCCN(CC1CC1)C(=S)Nc1ccc(C(C)=O)cc1 | 0.105 |
| CN1CCc2c(C#N)c(N3CCCCC3)nc(N3CCOCC3)c2C1 | -24.8 |
| NC(=O)C1CCN(C(=O)c2ccc(F)c(S(=O)(=O)N3CCOCC3)c2)CC1 | -0.931 |
| Cc1ccc(/C=C/C(=O)O)cc1S(=O)(=O)N(CCO)CCO | 8.09 |
| CCOC(=O)Cn1c(S(=O)(=O)Cc2ccc(F)cc2)nc(-c2ccccc2)c1-c1ccccc1 | -7.15 |
| Cc1c(Nc2nc(C(F)(F)F)nc3ccccc23)c(=O)n(-c2ccccc2)n1C | -1.37 |

| SMILES | hERG current change (%, negative = inhibition) at 10uM [%] |
| --- | --- |
| CC(NC(=O)COc1ccccc1)C(=O)NC1=NCCS1 (stereo not drawn) | 0.963 |
| Brc1cnc(N2CCCCC2)nc1N1CCOCC1 | -6.45 |
| COc1ccc(OC)c(NC(=O)COC(=O)Cn2nnc(-c3ccccc3)n2)c1 | 2.66 |
| COc1cc(Cl)ccc1OCc1cc(C(=O)N(C)CCc2c(C)n[nH]c2C)no1 | -19.5 |
| Cc1ccc(CN2CCN(Cc3cccc(-n4cccn4)c3)CC2CCO)cc1 (stereo not drawn) | -74.5 |
| CCN(CC)CCNC(=O)c1cc2c(-c3ccc(Cl)cc3)nn(C)c2s1 | -69.6 |
| COCc1ccc(C(=O)N2CCCC(C(=O)c3ccc(SC)cc3)C2)o1 (stereo not drawn) | -41.6 |
| CCN(CC(=O)Nc1ccc(NC(C)=O)cc1)C(=O)CSCC(=O)Nc1ccc(C)cc1 | 2.95 |
| COc1cc2c(cc1OC)C(C(=O)NCc1cccnc1)C(c1cccnc1)N(C)C2=O (stereo not drawn) | 9.05 |
| COc1ccc(OC)c(NC(=O)CSc2nnc(C3CCCCC3)o2)c1 | -19 |
| COCCCn1c(=O)c2sccc2n2c(CCCC(=O)N3CCN(c4ccccn4)CC3)nnc12 | -2.18 |
| CC(C)CCn1c(=O)c2ccccc2n2c(CCC(=O)NC3CCN(Cc4ccccc4)CC3)nnc12 | -49.6 |
| Cc1cc(=O)oc2cc(OCC(=O)OCC(=O)Nc3ccccc3C(C)C)ccc12 | 3.47 |
| Cc1cc(-c2nn(C)c(=O)c3ccccc23)cc(C)c1O | 0.868 |
| Cc1cccc(S(=O)(=O)C(C#N)c2nc3ccccc3nc2N2CCCC2)c1 (stereo not drawn) | -18.4 |
| COc1cccc(NC(C)(C)c2nnnn2-c2c(C)cccc2C)c1 | -63.4 |
| CCOC(=O)Nc1cc(C)ccc1OC | 11.2 |
| O=C(N[C@@H](Cc1ccccc1)C(=O)NC1CCCCC1)c1ccco1 | 6 |
| CCOC(=O)c1c(CN(C)C)n(-c2ccc(C)cc2)c2cc(Br)c(O)cc12 | -35.8 |
| Br.N=c1n(CCN2CCOCC2)c2ccccc2n1Cc1ccccc1Br | -72.9 |
| Cc1ccc2cc(CN(CCN3CCCC3)C(=O)Nc3ccccc3)c(=O)[nH]c2c1C | -57.8 |
| COc1ccc(/C=N/NC(=O)c2ccc(N(C)S(=O)(=O)c3ccccc3)cc2)c(OC)c1 | 6.66 |

| SMILES | hERG current change (%, negative = inhibition) at 10uM [%] |
| --- | --- |
| O=C(NCCN1CCCCCC1)c1ccc(CS(=O)(=O)c2ccc(Br)cc2)o1 | -57.4 |
| O=C(c1ccc(Cl)cc1)C1CCCN(Cc2ccc3c(c2)OCCO3)C1 (stereo not drawn) | -73.5 |
| COc1ccccc1CNc1ccc2nnc(CCNC(=O)c3ccc(C)cc3)n2n1 | -0.303 |
| COc1ccccc1N1CCN(C(=O)c2cccc(N3C(=O)C4C5C=CC(C5)C4C3=O)c2)CC1 (stereo not drawn) | 5.22 |
| COc1ccc(N2CCN(C(c3cccs3)C(C)NS(C)(=O)=O)CC2)cc1 (stereo not drawn) | 7.84 |
| CCOC(=O)C1=NN(C(=O)c2ccccc2)C(O)(c2ccc(C)cc2)C1 (stereo not drawn) | -17.2 |
| Cc1ccc(N2C(=O)C3CC(c4ccccc4)=C4C5C=CC(C6C(=O)N(c7ccc(C)cc7C)C(=O)C56)C4C3C2=O)c(C)c1 (stereo not drawn) | 7.82 |
| CCc1nnc(NC(=O)C(=O)NCCOC(=O)c2ccccc2Cl)s1 | 5.68 |
| CC(C)CCC1(CCNC(=O)c2cccs2)CCOC(C)(C)C1 (stereo not drawn) | -8.99 |
| COc1cc(Cl)c(C)cc1NC(=O)CSc1nnc(-c2ccccn2)n1Cc1ccco1 | -29.5 |
| CC(OC(=O)c1ccccc1C(=O)N(C)c1ccccc1)C(=O)Nc1ccc(C(N)=O)cc1 (stereo not drawn) | -4.36 |
| C/C(Cl)=C/Cn1c(SCCN2CCOCC2)nc2c1c(=O)[nH]c(=O)n2C | -64.6 |
| CC(=O)Nc1ccc(OCC(O)CN2CCN(c3ccc(C)c(Cl)c3)CC2)cc1 (stereo not drawn) | -27.7 |
| N=c1c(S(=O)(=O)c2ccccc2)cc2c(=O)n3ccccc3nc2n1CCCN1CCOCC1 | -65.9 |
| CC/C(O)=C1\C(=O)CCCC1=NCCc1c(C)[nH]c2ccc(C)cc12 | -14 |
| COC(=O)c1ccccc1NC=C1C(=O)OC2(CCCCC2)OC1=O | -1.07 |
| Cc1ccc(NC(=O)/C(=C/c2cccs2)NC(=O)c2ccco2)cc1 | 6.71 |
| CC(C)CC(=O)NS(=O)(=O)c1ccc(NS(C)(=O)=O)cc1 | 11.7 |
| O=C(NCc1ccco1)c1cc(-c2ccccc2)nc2ccccc12 | -16.5 |
| COc1cc(NC(=O)NCC2CCN(Cc3ccc(C)cc3)CC2)cc(OC)c1OC | -0.392 |
| Cc1cc(C)cc(NC(=S)N2CCN(c3ccccn3)CC2)c1 | -1.07 |
| CCC(C)(C)n1nnnc1C(c1ccccc1)N1CCN(Cc2ccccc2)CC1 (stereo not drawn) | -32 |

| SMILES | hERG current change (%, negative = inhibition) at 10uM [%] |
| --- | --- |
| CC(=O)Oc1ccc(/C=N/NC(=O)c2ccc(N(C)S(=O)(=O)c3ccccc3)cc2)cc1 | 12.8 |
| O=C(NCC(c1cccnc1)N1CCN(c2ccc(F)cc2)CC1)c1ccccc1 (stereo not drawn) | -40.2 |
| COc1ccc(CN2CCN(C(=O)c3ccco3)CC2)cc1OC.O=C(O)C(=O)O | 16.8 |
| CCOC(=O)c1c(NC(=O)CN2CCCc3ccccc32)sc(C(C)=O)c1C | 5.24 |
| CCOC(=O)c1c(-c2ccc(OC)cc2)oc2ccc(O)cc12 | 13.1 |
| Cc1nn(Cc2ccc(Cl)c(Cl)c2)c(C)c1NC(=O)c1cc(-c2ccc3c(c2)OCO3)on1 | 6.42 |
| O=C(Cc1ccccc1[N+](=O)[O-])N1CCN(c2ccccc2F)CC1 | 3.23 |
| CN1CCCN(C(=O)c2cc(-c3ccc(Cl)c(Cl)c3Cl)nc3ccccc23)CC1.Cl | -69 |
| CN(CC(=O)NCCc1ccc(F)cc1)Cc1ccccc1 | -2.73 |
| Cc1ccc(S(=O)(=O)N(CCCN2CCCC2=O)Cc2cc3c(C)ccc(C)c3[nH]c2=O)cc1 | -64 |
| CC(=O)n1cc([C@H]2C=C(C(=O)N3CCOCC3)O[C@@H](OCCCCO)C2)c2ccccc21 | -17.1 |
| Br.CCCCn1c(=N)n(CC(=O)C(C)(C)C)c2ccccc21 | -55 |
| Cc1ccc(C)c(NC(=S)N2CCN(c3cccc(C(F)(F)F)c3)CC2)c1 | 7.13 |
| Cc1ccc2nc3c(nc2c1C)C(O)=C3O | 6.68 |
| CCN1CCN(Cc2cc(=O)oc3ccc(Cl)cc23)CC1 | -15 |
| CCOC(=O)N1CCC(NC(=O)c2cc(C(=O)Nc3ccc(OCC)cc3)ccc2CO)CC1 | 9.27 |
| COc1ccc(-c2c[n+](CC(=O)c3ccccc3)c3n2CCCCC3)cc1.[Br-] | 11.7 |
| O=C(Nc1ccc(Cl)cc1C(=O)c1ccccc1)c1ccccc1 | 3.76 |
| CC(C)N(Cc1nc(-c2ccc(Cl)cc2)no1)C(=O)c1cccs1 | -8.63 |
| COC(=O)c1ccccc1NC(=O)CC(NCc1ccccc1)C(=O)O (stereo not drawn) | -20.7 |
| C=CCNC(=O)CN1C(=O)NC(C)(c2ccc(OC)cc2)C1=O (stereo not drawn) | -14.2 |

Source: PMC4336329 (PLoS ONE, 2015)
